Data on 24 molecules can be found in PubChem BioAssay (NCATS).

Each structure is given as a SMILES string. Results filed as inconclusive are left out. Values without a mark were called inactive. Calls of active or inactive are those of the source. Calls follow the shape of the dose curve; as a rule, active = well fitted inhibition curve with a large enough effect; inconclusive = small, poorly fitted or top-dose-only effect; inactive = flat fitted curve, though single readings scatter.

A short description of experiment [1]: qHTS profiling for inhibitors of Plasmodium falciparum proliferation (AID 504749). Also: nearly all actives have a fitted effect of over 60% in size.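 As to activity, negative = inhibition: 0% = DMSO vehicle and full inhibition = artemisinin control.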 The conditions noted are these: P. falciparum in erythrocytes, SYBR Green DNA, 72 h, at 28.7 µM (top of the series). The method in brief: (§1)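 P. falciparum-infected erythrocytes (0.3% parasitemia, 2.5% hematocrit) incubated with compound 72 h at 37 C, 5% CO2. Parasite DNA detected by SYBR Green after lysis, overnight at room temperature; normalised to 0.29 uM artemisinin and DMSO.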

For the next experiment, the system named is 3D7. The experiment is described as above. The conditions noted are these: P. falciparum in erythrocytes, SYBR Green DNA, 72 h; series mostly up to 28.7 µM. The method, boiled down:
as §1

The subject of the next experiment is 7G8. Described as above. The conditions noted are these: P. falciparum in erythrocytes, SYBR Green DNA, 72 h; series mostly up to 28.7 µM. The method, boiled down: as §1
For another experiment, the system named is AA1029. The description is as above. The conditions noted are these: P. falciparum in erythrocytes, SYBR Green DNA, 72 h; series mostly up to 28.7 µM. The method, boiled down:
as §1

In another experiment the test system is AS120. The experiment is described as above. The conditions noted are these: P. falciparum in erythrocytes, SYBR Green DNA, 72 h; series mostly up to 28.7 µM. The method, boiled down: as §1
A further experiment deals with ATS189. The description is as above. The conditions noted are these: P. falciparum in erythrocytes, SYBR Green DNA, 72 h; series mostly up to 28.7 µM. The method, boiled down: as §1
Potency is read from the fitted curve at half-maximal effect.

With `Cc1cc(-c2ccc(N=Nc3ccc4c(S(=O)(=O)O)cc(S(=O)(=O)O)c(N)c4c3O)c(C)c2)ccc1N=Nc1ccc2c(S(=O)(=O)O)cc(S(=O)(=O)O)c(N)c2c1O`, the activity, negative = inhibition was 3.16% in experiment [1] (parasite line A) and 5.39% in experiment [1] (parasite line B). Also, the Potency entry with 3D7, in the experiment with 7G8, in the experiment with AA1029, with AS120 and in the experiment on ATS189 was “inactive” in each case.

Turning to `COC(=O)CCC[N+](C)(C)C`, the activity, negative = inhibition in experiment [1] (parasite line A) is 18.8%; in experiment [1] (parasite line B), 3.25%. The Potency entry in the experiment with 3D7, with 7G8, in the experiment with AA1029, in the experiment on AS120 and in the experiment on ATS189 was “inactive” in each case.

Consider `O=C(NNCS(=O)(=O)O)c1ccncc1`, for which the activity, negative = inhibition in experiment [1] (parasite line A) was 13.1%; in experiment [1] (parasite line B) it was 6.08%. Besides, the Potency entry with 3D7, in the experiment with 7G8, in the experiment on AA1029, with AS120 and in the experiment on ATS189 was “inactive” each time.

As to `S=C=Nc1ccc(N=C=S)cc1`, the activity, negative = inhibition was 10.9% in experiment [1] (parasite line A) and 0.756% in experiment [1] (parasite line B). For the same molecule, the Potency result with 3D7, in the experiment on 7G8, with AA1029, in the experiment with AS120 and with ATS189 was “inactive” throughout.

`Cc1ncc[nH]1`: the activity, negative = inhibition in experiment [1] (parasite line A) was 1.23%; in experiment [1] (parasite line B) it was 14.4%. For the same molecule, the Potency entry with 3D7, in the experiment with 7G8, in the experiment on AA1029, in the experiment on AS120 and with ATS189 was “inactive” each time.

In the case of `CN1CCC(OC(=O)C(Oc2ccc(Cl)cc2)Oc2ccc(Cl)cc2)CC1`, the activity, negative = inhibition is 7.76% in experiment [1] (parasite line A) and -8.26% in experiment [1] (parasite line B). In addition, the Potency result in the experiment on 3D7, in the experiment with 7G8, in the experiment with AA1029, with AS120 and in the experiment with ATS189 was “inactive” in each case.

For the molecule `CC(C)[C@H](N)C(=O)OCC(CO)OCn1cnc2c(=O)[nH]c(N)nc21` (stereo partly drawn), the activity, negative = inhibition in experiment [1] (parasite line A) is 14.7%; in experiment [1] (parasite line B), 6.07%. The Potency result in the experiment on 3D7, with 7G8, in the experiment with AA1029, with AS120 and in the experiment on ATS189 was “inactive” throughout.

`C(=C\c1ccncc1)/c1ccccc1`: the activity, negative = inhibition in experiment [1] (parasite line A) is -2.95%; in experiment [1] (parasite line B), -9.52%. Also, the Potency entry in the experiment on 3D7, with AA1029, with AS120 and in the experiment with ATS189 was “inactive” throughout. Besides, the Potency in the experiment on 7G8 was 12.6 µM (active).

Regarding `CC(=O)Oc1cccc(C(=O)O)c1OC(C)=O`, the activity, negative = inhibition in experiment [1] (parasite line A) is 7.04%; in experiment [1] (parasite line B) it was 3.67%. For the same molecule, the Potency result with 3D7, with 7G8, with AA1029, with AS120 and in the experiment on ATS189 was “inactive” in each case.

On to `CC(CC=O)CCCC(C)(C)O` (stereo not drawn), for which the activity, negative = inhibition in experiment [1] (parasite line A) is 15.9%; in experiment [1] (parasite line B), 2.33%. The Potency entry in the experiment on 3D7, in the experiment on 7G8, in the experiment with AA1029, in the experiment with AS120 and in the experiment on ATS189 was “inactive” each time.

Regarding `FC(F)(F)COCC(F)(F)F`, the activity, negative = inhibition is 12.5% in experiment [1] (parasite line A) and -2.69% in experiment [1] (parasite line B). The Potency entry in the experiment with 3D7, in the experiment on 7G8, with AA1029, with AS120 and in the experiment with ATS189 was “inactive” in each case.

For `C[C@]12CC[C@@H]3c4ccc(OC(=O)c5ccccc5)cc4CC[C@H]3[C@@H]1CC[C@@H]2O`, the figures for the activity, negative = inhibition in experiment [1] (parasite line A) and in experiment [1] (parasite line B) were -13.9% and 5.42%, respectively. Besides, the Potency is 6.31 µM (active) with 3D7 and 11.2 µM (active) in the experiment on 7G8. Moreover, the Potency result with AA1029, in the experiment with AS120 and in the experiment with ATS189 was “inactive” each time.

Take `O=C1c2ccccc2C(=O)C1c1ccc(F)cc1`: the activity, negative = inhibition in experiment [1] (parasite line A) is -6.63%; in experiment [1] (parasite line B), 2.77%. In addition, the Potency result in the experiment with 3D7, in the experiment with 7G8, in the experiment on AA1029, with AS120 and in the experiment on ATS189 was “inactive” in each case.

On to `OC[C@H]1O[C@@](CO)(O[C@H]2O[C@H](CO)[C@@H](O)[C@H](O)[C@H]2O)[C@@H](O)[C@@H]1O`, for which the activity, negative = inhibition in experiment [1] (parasite line A) was 11.2%; in experiment [1] (parasite line B), -0.203%. Further, the Potency result with 3D7, in the experiment on 7G8, with AA1029, in the experiment on AS120 and in the experiment on ATS189 was “inactive” in each case.

Take `Cc1ccc(C(C)(C)c2ccc(C)cc2)cc1`: the activity, negative = inhibition in experiment [1] (parasite line A) is 2.11%; in experiment [1] (parasite line B) it was -1.44%. In addition, the Potency result in the experiment with 3D7, in the experiment with 7G8, in the experiment with AA1029, in the experiment with AS120 and with ATS189 was “inactive” throughout.

Regarding `Nc1ncnc2c1ncn2CCOCP(=O)(O)O`, the activity, negative = inhibition was 14.6% in experiment [1] (parasite line A) and 5.72% in experiment [1] (parasite line B). The Potency result in the experiment on 3D7, with 7G8, in the experiment on AA1029, in the experiment on AS120 and in the experiment on ATS189 was “inactive” each time.

As for `[O]=[Bi][O][Bi]=[O]`, the activity, negative = inhibition in experiment [1] (parasite line A) was 0.672%; in experiment [1] (parasite line B), 4.28%. For the same molecule, the Potency result in the experiment on 3D7, in the experiment with 7G8, with AA1029, with AS120 and in the experiment with ATS189 was “inactive” each time.

With `CCC(O)c1ccccc1` (stereo not drawn), the activity, negative = inhibition in experiment [1] (parasite line A) is 5.27%; in experiment [1] (parasite line B), 8.76%. The Potency entry with 3D7, with 7G8, in the experiment on AA1029, in the experiment with AS120 and with ATS189 was “inactive” in each case.

As for `N[C@H](CC(=O)O)C(=O)O`, the figures for the activity, negative = inhibition in experiment [1] (parasite line A) and in experiment [1] (parasite line B) were 6.17% and 8.93%, respectively. Moreover, the Potency entry in the experiment on 3D7, in the experiment on 7G8, in the experiment with AA1029, with AS120 and with ATS189 was “inactive” in each case.

Regarding `Cc1cc(=O)c(C(=O)N[C@@H](C(=O)N[C@@H]2C(=O)N3C(C(=O)O)=C(CSc4nnnn4C)CS[C@H]23)c2ccc(O)cc2)c[nH]1`, the activity, negative = inhibition in experiment [1] (parasite line A) was 5.19%; in experiment [1] (parasite line B), 9.95%. The Potency entry in the experiment on 3D7, in the experiment on 7G8, in the experiment with AA1029, with AS120 and with ATS189 was “inactive” each time.

`CN(Cc1ccccc1)Cc1ccccc1`: the activity, negative = inhibition was 9.08% in experiment [1] (parasite line A) and -0.726% in experiment [1] (parasite line B). In addition, the Potency entry in the experiment with 3D7, in the experiment on 7G8, with AA1029, in the experiment with AS120 and with ATS189 was “inactive” in each case.

On to `Cc1ccc(S(=O)(=O)O)cc1C`, for which the activity, negative = inhibition in experiment [1] (parasite line A) was 8.18%; in experiment [1] (parasite line B), 4.98%. The Potency result with 3D7, in the experiment with 7G8, in the experiment with AA1029, in the experiment with AS120 and in the experiment with ATS189 was “inactive” each time.

`CO`: the results for the activity, negative = inhibition in experiment [1] (parasite line A) and in experiment [1] (parasite line B) were 8.74% and -8%, respectively. For the same molecule, the Potency result in the experiment on 3D7, with 7G8, in the experiment with AA1029, in the experiment with AS120 and in the experiment with ATS189 was “inactive” throughout.

Take `CC1=CC(=O)NS(=O)(=O)O1`: the values for the activity, negative = inhibition in experiment [1] (parasite line A) and in experiment [1] (parasite line B) were 0.853% and 6.07%, respectively. Moreover, the Potency result in the experiment on 3D7, with 7G8, in the experiment with AA1029, with AS120 and in the experiment on ATS189 was “inactive” each time.
